{
  "source": "ChEMBL document CHEMBL4513216",
  "about": "“Probing the Open Global Health Chemical Diversity Library for Multistage-Active Starting Points for Next-Generation Antimalarials” (ACS Infect Dis, 2020)",
  "note": "About 8,600 (12%) of roughly 69,000 compounds showed an effect of 50% or more. What follows is part of a selection rich in strong results, with near analogues and random picks from the rest.",
  "data": [
    {"system": "Plasmodium berghei", "test": "Screen against P. berghei liver stage (PbLuc), transformed with Luciferase, at 10uM", "assay_type": "functional, HepG2", "conditions": "tested at 10 uM", "units": {"INHIBITION": "%"}, "values": [
      {"smiles": "Cc1nnc2n1CCN(c1nn3cc(C(C)(C)C)nc3s1)C2", "INHIBITION": -1.15},
      {"smiles": "Cc1nn(C)cc1-c1cc(C(F)(F)F)nc(NC2CCCCC2)n1", "INHIBITION": 58.9},
      {"smiles": "Cc1c(Br)cccc1C(=O)NCC1CCCNC1", "note": "(centres undefined)", "INHIBITION": 42.3},
      {"smiles": "Cc1ccc(CC2CCCN2CC(=O)NCc2ccccn2)cc1", "note": "(centres undefined)", "INHIBITION": 28.4},
      {"smiles": "CCCc1cc(NCc2cc(C)on2)n2nccc2n1", "INHIBITION": 23.8},
      {"smiles": "COc1cc(C2SCC(=O)Nc3ccsc32)cc(OC)c1OC", "note": "(centres undefined)", "INHIBITION": 29.4},
      {"smiles": "O=C(c1cccs1)N1CCc2c(nc(N3CCCC3)[nH]c2=O)C1", "INHIBITION": 34},
      {"smiles": "CN(C)CCOCc1cncc2c1CCN(C(=O)C1CCOCC1)C2", "INHIBITION": 55.4},
      {"smiles": "COc1ccc2c(ccn2CCC(=O)NCCC(=O)O)c1", "INHIBITION": 42.1},
      {"smiles": "O=C(CC1CCN(c2cccnn2)CC1)NC1CCOCC1", "INHIBITION": 3.48},
      {"smiles": "CC(=O)N(C)Cc1cccc(NC(=O)N(C)CCc2cccs2)c1", "INHIBITION": -6.34},
      {"smiles": "O=C1[C@H]2CN(Cc3ccccc3)C[C@H]2CN1CCN1CCCC1", "INHIBITION": -55.3},
      {"smiles": "Cc1cccc(C(=O)NC2CCN(c3cnn(C)c3)C2=O)c1C", "note": "(centres undefined)", "INHIBITION": 30.5},
      {"smiles": "Cc1n[nH]c(C)c1C1CCCN1C(=O)NC(C)(C)C", "note": "(centres undefined)", "INHIBITION": 31.1},
      {"smiles": "CC(C)[C@@H]1CN(S(=O)(=O)Cc2ccccc2)C[C@H]1NS(=O)(=O)N(C)C", "INHIBITION": 32.7},
      {"smiles": "CCc1nsc(N2CCCN(C(=O)COc3ccccc3)CC2)n1", "INHIBITION": 53.8},
      {"smiles": "CSCCC(NC(N)=O)C(=O)Nc1ccc(-n2cccn2)nc1", "note": "(centres undefined)", "INHIBITION": 1.79},
      {"smiles": "CCOC[C@]12COC[C@H]1CN(Cc1ccc3c(c1)OCO3)C2", "INHIBITION": 38.5},
      {"smiles": "Cc1cc(C2CCCCN2C(=O)c2ccsc2)nc2nccn12", "note": "(centres undefined)", "INHIBITION": 71.3},
      {"smiles": "COC[C@]1(O)CCN(C2CCN(c3ccc(OC)cc3)CC2)CC1(C)C", "INHIBITION": 23.9},
      {"smiles": "C=CNC(=O)c1nnc2ccc(N3CCOCC3)cc2n1", "INHIBITION": 11},
      {"smiles": "CC(C)(C)n1ncc(NCC(O)c2ccccc2)c(Cl)c1=O", "note": "(centres undefined)", "INHIBITION": 77.7},
      {"smiles": "Cc1cc(C(=O)N2C[C@H]3CCC[C@@]3(CO)C2)c2ccc(F)cc2n1", "INHIBITION": 58.6},
      {"smiles": "Cc1cccc(CN2Cc3ncn(C)c3C(COCC(=O)N(C)C)C2)n1", "note": "(centres undefined)", "INHIBITION": -10.3},
      {"smiles": "Cc1nn(C)c(C)c1CN(C)C1CCN(c2ncnc3[nH]cnc23)CC1", "INHIBITION": 48.9},
      {"smiles": "Cn1ccnc1CN1CCc2ncnc(N3CCCC3)c2CC1", "INHIBITION": -78.5},
      {"smiles": "O=S(=O)(c1cc(F)ccc1F)n1cc(Cl)cn1", "INHIBITION": 48.8},
      {"smiles": "COCC(=O)N1CCC(c2cc3n(n2)[C@@H](C(F)(F)F)C[C@@H](C)N3)CC1", "INHIBITION": 49.6},
      {"smiles": "O=C(Cn1ccnc1)N1CC[C@H](Oc2cccc(F)c2)[C@@H](O)CC1", "INHIBITION": 13.85}
    ]}
  ]
}
